Assay [1] in a line: yeast TOR pathway RPL19A-GFP modulators, primary screen, cell-based, S. cerevisiae, multiplex flow cytometry (AID 1862; in the data active = percent of DMSO control GFP below about 86%;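 also: lower values mimic rapamycin by blocking the RPL19A rise seen in DMSO cells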). Conditions: S. cerevisiae RPL19A-GFP strain, flow cytometry fluorescence, 3 h; at 10 µM; stronger effect = lower value.
The nature of assay [2]: modulators of MEP2-GFP levels in yeast, primary screen, S. cerevisiae, multiplex flow cytometry (AID 1867;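 active = GFP response, as percent of the DMSO control, above the screen-wide mean plus 3 SD, about 139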;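 also: median GFP channel fluorescence of barcode-gated MEP2-GFP cells measured by flow cytometry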). Conditions: S. cerevisiae MEP2-GFP strain, 3 h, at 10 µM, stronger effect = higher value, 100% means same as DMSO wells.
Assay [3] is described as follows: modulators of CIT2-GFP expression in yeast, primary screen, S. cerevisiae, GFP fusion, multiplex flow cytometry (AID 1870).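 Also: barcoded CIT2-GFP strain pooled with four other GFP strains with rapamycin as positive control; median GFP fluorescence per well over plate mean of DMSO wells so 100% = DMSO.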 The note with it: 3 h, at 10 µM, stronger effect = higher value.
Assay [4] is described as follows: modulators of LAP4-GFP expression in yeast, primary screen, S. cerevisiae, multiplex flow cytometry (AID 1873;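 active = GFP signal, as percent of the solvent control, above the screen mean plus 3 SD, about 149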). Conditions: 3 h, at 10 µM, stronger effect = higher value.
A short description of assay [5]: modulators of AGP1-GFP expression in yeast TOR pathway, primary screen, cell-based, multiplex flow cytometry, S. cerevisiae (AID 1887;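 active = GFP signal above the screen-wide mean plus 3 SD, that is over about 124.5% of the solvent control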;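 also: AGP1-GFP fusion strain of S. cerevisiae within a five-strain barcoded multiplex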). Conditions: 3 h, at 10 µM, stronger effect = higher value.
Assay [6] in a line: inhibitors of CD8+ T cell-vesicle binding, pilot screen, LFA-1/ICAM-1 modulator project, MLPCN validation set, flow cytometry (AID 2523;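 active = response below a set limit, under 55% cells CD8-positive and vesicle-bound, and CD8 cells' 90th-percentile brightness under 279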;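 as to vesicle binding response: mean PE anti-B7-1 fluorescence of CD8+ cells relative to row control; 100% = QL9-loaded vesicles with DMSO vehicle in the same plate row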). The note with it: 2C mouse CD8+ T cells, at 7 µM, stronger effect = lower value; double positive events: measured here: CD8+/vesicle+ event percentage.
Assay [7] addresses Integrin beta-1 (Homo sapiens) + Integrin alpha-4 (Homo sapiens) (UniProt P13612+P05556). The assay can be described thus: inhibition of HUTS-21 binding to VLA-4, pilot screen, VLA-4 allosteric modulator project, U937 cells, HUTS-21 mAb, flow cytometry, validation set (AID 2674;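 active = inhibition above 50%, about 3 SD of the validation set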;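 also: antibody binding induced by the VLA-4 ligand LDV present at three times its Kd; 0% = LDV ligand with antibody and no compound and 100% = antibody without LDV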). The note with it: HUTS-21 LIBS mAb binding, at 6.7 µM, stronger effect = higher value, binding induced by LDV ligand.

The nature of assay [8]: superoxide lowering in aged yeast cells, pilot screen, validation compound set (AID 2706;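 active = superoxide response below 65% of plate, a cut near 3 SD across the whole screen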;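 also: yeast exposed to compound for one week at 30 degrees C before staining; 100% = mean of all compound wells on the same plate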). Conditions: S. cerevisiae aging, superoxide DHE fluorescence; at 10 µM, stronger effect = lower value.
Assay [9] concerns the target Beta-adrenergic receptor kinase 1 (Homo sapiens) (UniProt P25098). The assay can be described thus: GRK2 binders displacing RNA aptamer, biochemical, validation, human GRK2, bead flow cytometry (AID 488806;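 active = aptamer binding inhibition above 30%, about 3 SD of noise from non-fluorescent compounds; inactive = inhibition at or below 30%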). Conditions: bead-bound GRK2, FAM-aptamer displacement, at 10 µM, stronger effect = higher value.
Assay [10] addresses AP-2 complex subunit beta (Homo sapiens) (UniProt P63010). The assay is described as follows: inhibitors of arrestin peptide binding to AP2, pilot screen, biochemical, validation set, GST-AP2 beads, flow cytometry (AID 504541;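 active = inhibition above 54%, about 3 SD of non-fluorescent compounds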;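 also: AP2 carries R879A mutation and is captured from E. coli lysate; bead-bound FITC arrestin peptide fluorescence measuring arrestin peptide binding to AP2; 0% = DMSO wells and 100% = excess unlabeled arrestin peptide control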). Conditions: FITC arrestin peptide, at 10 µM, stronger effect = higher value, AP2 beta2 appendage fragment, R879A mutant.
Assay [11] is described as follows: yeast V-ATPase proton transport modulators, S. cerevisiae, pHLuorin, HTS validation (AID 504600; in the data active = response above about 15%;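 also: plate controls were DMSO for no effect and reference compound for full effect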). The note with it: S. cerevisiae pHLuorin cytosolic pH, at 10 µM, stronger effect = higher value.
In assay [12] the test system is anti-desmoglein-3 scFv antibody binding to human DSG3. The assay is described as follows: inhibitors of anti-DSG3 scFv binding to DSG3, pilot screen, biochemical, validation compound set, bead-based, flow cytometry (AID 588368;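 active = binding below the plate cutoff, the plate median minus 3 SD, with a reading above zero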;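 also: signal is the median channel fluorescence of bead-bound GFP antibody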). The note with it: Protein G beads, DSG3-Fc, scFv-GFP binding, at 10 µM, stronger effect = lower value.
Assay [13] in a line: inhibitors of fungal efflux pumps CDR1, CDR2, MDR1, pilot screen, validation compound set, multiplex, phenotypic (AID 588506;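 active = efflux inhibition above 0.42, the validation set average plus 4 SD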;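 also: Nile Red retained in cells so higher fluorescence means more efflux inhibition; 0 = negative control wells and 1 = enniatin B 25 µM full block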). The note with it: S. cerevisiae pump-expressing triplex, Nile Red efflux flow cytometry; at 10 µM; stronger effect = higher value; the pumps come from Candida albicans.
Assay [14] deals with ATP-binding cassette sub-family B member 6 (Homo sapiens) (UniProt Q9NP58). The assay is described as follows: ABCB6 transporter inhibitors, pilot screen, K562-ABCB6 cells, flow cytometry, validation set (AID 588550;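 active = inhibition above the screen-wide mean plus 3 SD, about 51%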;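 also: 0% = DMSO wells and 100% = benzethonium chloride 70 µM positive control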). The note with it: K562-ABCB6 porphyrin accumulation, 1 h, at 10 µM, stronger effect = higher value.
A short description of assay [15]: promoters of myeloid differentiation in arrested cells, primary screen, cell-based, GFP/MAC1 double positive, flow cytometry, validation set (AID 588685;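 active = differentiation response of at least 50%, scaled between solvent and reference control, from cells with both markers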;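 also: compound exposure lasts four days before antibody staining and flow analysis; 0% = DMSO wells and 100% = 5 µM fulvestrant positive control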). The note with it: ER-HoxA9 marrow cells, stronger effect = higher value, normalized: vehicle 0, fulvestrant 100.

Inconclusive results are not listed. The source made the active and inactive calls.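 The calls were made as follows, unless noted: active = percent response above a set limit, the screen-wide mean plus 3 SD (cut at about 130% in these data); inactive = the rest.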

Sequence of AP-2 complex subunit beta (Homo sapiens) (P63010 whole entry, looked up, the tested form may be a part, one chain of several): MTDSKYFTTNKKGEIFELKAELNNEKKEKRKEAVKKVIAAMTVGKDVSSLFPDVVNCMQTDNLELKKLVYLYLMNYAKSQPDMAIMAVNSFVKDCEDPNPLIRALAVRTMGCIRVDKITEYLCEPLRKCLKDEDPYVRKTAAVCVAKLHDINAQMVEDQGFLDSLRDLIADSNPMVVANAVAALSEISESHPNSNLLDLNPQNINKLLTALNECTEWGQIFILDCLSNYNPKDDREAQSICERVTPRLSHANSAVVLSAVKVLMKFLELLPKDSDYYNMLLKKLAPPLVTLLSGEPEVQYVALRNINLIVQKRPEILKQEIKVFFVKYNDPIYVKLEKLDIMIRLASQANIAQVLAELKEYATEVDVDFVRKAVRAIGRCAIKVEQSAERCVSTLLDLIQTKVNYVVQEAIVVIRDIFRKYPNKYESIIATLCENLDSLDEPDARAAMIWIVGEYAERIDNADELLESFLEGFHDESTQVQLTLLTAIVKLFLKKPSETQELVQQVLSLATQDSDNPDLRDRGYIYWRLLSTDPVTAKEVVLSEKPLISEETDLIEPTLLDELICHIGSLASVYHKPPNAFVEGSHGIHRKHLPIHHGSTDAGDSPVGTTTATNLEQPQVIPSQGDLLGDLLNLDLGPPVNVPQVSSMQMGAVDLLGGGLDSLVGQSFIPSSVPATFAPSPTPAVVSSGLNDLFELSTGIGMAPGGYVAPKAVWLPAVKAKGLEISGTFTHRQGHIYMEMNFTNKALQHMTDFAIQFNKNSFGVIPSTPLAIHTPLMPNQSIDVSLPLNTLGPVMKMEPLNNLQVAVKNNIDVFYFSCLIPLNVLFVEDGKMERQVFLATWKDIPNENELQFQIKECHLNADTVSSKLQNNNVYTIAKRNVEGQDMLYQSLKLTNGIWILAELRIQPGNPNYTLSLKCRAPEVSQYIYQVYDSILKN
Sequence of ATP-binding cassette sub-family B member 6 (Homo sapiens) (Q9NP58 whole entry, looked up): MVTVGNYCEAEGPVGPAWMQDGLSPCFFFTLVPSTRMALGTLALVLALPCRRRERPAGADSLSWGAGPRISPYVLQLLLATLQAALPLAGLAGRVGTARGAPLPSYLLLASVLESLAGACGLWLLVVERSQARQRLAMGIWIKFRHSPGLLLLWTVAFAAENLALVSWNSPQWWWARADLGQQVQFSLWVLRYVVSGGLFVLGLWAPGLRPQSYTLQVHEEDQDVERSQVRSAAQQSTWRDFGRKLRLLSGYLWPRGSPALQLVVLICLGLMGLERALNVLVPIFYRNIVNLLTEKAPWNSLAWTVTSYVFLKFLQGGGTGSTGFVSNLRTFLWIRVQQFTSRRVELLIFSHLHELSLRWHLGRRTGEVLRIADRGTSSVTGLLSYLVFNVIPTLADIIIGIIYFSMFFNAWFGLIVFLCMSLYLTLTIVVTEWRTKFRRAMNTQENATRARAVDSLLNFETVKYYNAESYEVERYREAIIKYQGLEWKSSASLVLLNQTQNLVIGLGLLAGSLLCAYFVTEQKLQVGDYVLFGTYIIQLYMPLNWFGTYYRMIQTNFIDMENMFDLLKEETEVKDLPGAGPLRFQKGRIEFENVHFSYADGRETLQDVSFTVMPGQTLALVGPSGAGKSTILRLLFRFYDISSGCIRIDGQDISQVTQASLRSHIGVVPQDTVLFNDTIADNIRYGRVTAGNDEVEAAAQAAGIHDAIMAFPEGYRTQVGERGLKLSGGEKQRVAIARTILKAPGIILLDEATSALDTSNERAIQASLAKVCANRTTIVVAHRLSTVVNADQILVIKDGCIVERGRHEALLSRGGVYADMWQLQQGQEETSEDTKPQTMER
Sequence of Beta-adrenergic receptor kinase 1 (Homo sapiens) (P25098 whole entry, looked up): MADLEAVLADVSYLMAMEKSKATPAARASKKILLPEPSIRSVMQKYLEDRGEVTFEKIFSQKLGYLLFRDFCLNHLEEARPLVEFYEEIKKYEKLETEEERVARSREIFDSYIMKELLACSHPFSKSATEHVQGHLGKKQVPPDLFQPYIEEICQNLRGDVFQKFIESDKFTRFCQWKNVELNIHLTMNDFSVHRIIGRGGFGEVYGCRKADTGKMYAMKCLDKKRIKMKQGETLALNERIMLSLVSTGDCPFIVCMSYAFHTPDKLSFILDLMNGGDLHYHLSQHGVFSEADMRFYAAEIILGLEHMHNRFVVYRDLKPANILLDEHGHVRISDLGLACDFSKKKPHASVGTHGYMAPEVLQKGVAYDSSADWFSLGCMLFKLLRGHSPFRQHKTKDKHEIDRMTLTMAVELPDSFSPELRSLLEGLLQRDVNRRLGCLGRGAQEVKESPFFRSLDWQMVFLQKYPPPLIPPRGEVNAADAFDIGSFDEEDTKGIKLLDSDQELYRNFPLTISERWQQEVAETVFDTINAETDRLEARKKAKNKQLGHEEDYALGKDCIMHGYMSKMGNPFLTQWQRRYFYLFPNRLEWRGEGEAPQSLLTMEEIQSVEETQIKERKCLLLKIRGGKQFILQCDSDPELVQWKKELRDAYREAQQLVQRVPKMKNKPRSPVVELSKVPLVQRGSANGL
Sequence of Integrin beta-1 (Homo sapiens) + Integrin alpha-4 (Homo sapiens) (P05556 whole entry, looked up): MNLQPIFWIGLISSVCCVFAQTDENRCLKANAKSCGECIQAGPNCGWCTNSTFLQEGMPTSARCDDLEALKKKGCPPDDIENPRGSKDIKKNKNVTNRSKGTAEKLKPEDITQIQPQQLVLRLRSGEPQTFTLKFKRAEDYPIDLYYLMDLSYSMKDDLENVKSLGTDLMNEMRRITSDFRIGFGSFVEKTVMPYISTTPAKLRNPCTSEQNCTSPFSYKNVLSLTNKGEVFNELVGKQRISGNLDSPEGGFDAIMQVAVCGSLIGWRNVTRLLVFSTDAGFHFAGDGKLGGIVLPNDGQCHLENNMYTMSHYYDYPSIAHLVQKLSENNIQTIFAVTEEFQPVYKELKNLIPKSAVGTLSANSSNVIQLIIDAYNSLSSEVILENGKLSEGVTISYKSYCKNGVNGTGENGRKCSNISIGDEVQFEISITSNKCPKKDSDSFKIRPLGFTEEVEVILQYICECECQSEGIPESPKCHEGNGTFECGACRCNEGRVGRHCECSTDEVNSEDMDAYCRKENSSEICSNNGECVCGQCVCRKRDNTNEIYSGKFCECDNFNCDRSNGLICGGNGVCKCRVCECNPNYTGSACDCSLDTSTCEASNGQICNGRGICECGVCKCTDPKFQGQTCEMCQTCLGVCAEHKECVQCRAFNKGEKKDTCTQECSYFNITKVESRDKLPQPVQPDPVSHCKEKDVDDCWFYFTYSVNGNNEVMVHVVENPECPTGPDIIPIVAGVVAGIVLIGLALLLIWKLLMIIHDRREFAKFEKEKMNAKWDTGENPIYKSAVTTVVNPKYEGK
Sequence of Integrin beta-1 (Homo sapiens) + Integrin alpha-4 (Homo sapiens) (P13612 whole entry, looked up): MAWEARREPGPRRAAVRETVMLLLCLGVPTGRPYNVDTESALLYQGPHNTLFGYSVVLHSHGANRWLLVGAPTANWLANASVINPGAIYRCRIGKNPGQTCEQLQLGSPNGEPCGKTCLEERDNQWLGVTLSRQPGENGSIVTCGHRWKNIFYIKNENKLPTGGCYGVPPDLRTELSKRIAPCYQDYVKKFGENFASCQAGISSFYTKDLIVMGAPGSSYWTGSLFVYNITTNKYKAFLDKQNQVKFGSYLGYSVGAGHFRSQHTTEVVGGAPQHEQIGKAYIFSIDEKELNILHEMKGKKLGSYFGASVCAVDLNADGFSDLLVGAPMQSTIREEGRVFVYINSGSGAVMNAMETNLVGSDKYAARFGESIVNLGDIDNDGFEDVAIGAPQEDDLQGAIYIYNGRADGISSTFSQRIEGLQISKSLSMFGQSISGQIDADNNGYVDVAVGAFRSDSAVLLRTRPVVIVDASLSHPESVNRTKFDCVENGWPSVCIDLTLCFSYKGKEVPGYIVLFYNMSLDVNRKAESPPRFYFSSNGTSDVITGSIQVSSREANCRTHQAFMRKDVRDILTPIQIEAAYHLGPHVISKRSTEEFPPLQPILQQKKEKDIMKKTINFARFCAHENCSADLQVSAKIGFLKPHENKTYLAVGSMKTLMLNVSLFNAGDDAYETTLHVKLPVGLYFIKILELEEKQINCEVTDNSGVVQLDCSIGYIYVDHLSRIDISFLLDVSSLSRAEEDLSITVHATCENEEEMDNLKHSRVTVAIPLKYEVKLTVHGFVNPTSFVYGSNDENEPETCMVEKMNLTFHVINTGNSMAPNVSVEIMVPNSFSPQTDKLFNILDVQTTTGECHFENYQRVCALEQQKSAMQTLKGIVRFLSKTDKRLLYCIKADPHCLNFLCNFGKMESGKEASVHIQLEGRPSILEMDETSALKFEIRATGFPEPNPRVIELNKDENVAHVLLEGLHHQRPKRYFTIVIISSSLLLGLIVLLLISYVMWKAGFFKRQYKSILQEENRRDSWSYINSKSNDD

For `CCOc1ccc(NC(=O)N[C@@H](CCSC)C(=O)OC)cc1`, in [1], the percent of DMSO control GFP was 105% (inactive). Also, the values for the GFP response vs DMSO in assay [2] and in [4] were 106% (inactive) and 96.4% (inactive), respectively. In addition, the percent response of DMSO control in [3] was 104% (inactive). The GFP response, % of DMSO in [5] was 105% (inactive). Besides, in [6], the double positive events was determined as 52.6%. Besides, the vesicle binding response in [6] is 164% (inactive). Moreover, the inhibition in assay [7] is 5.36% (inactive); in assay [10], 5.32% (inactive); in [14], 6% (inactive). Further, in assay [8], the superoxide response (% of plate) is 117% (inactive). Besides, in assay [9], the aptamer binding inhibition is 1% (inactive). For the same compound, in [11], the response was 4.65% (inactive). The binding (% of control) in [12] was 98.5% (inactive). The efflux inhibition (fraction of control) in [13] is -0.47 (inactive). In addition, the differentiation response in assay [15] is 9.49% (inactive).

`COc1ccc([C@@H]2Sc3ccccc3N(CCN(C)C)C(=O)[C@@H]2OC(C)=O)cc1`: the percent of DMSO control GFP in assay [1] is 104% (inactive). Further, the GFP response vs DMSO in assay [2] is 102% (inactive); in [4], 93.3% (inactive). The percent response of DMSO control in assay [3] is 105% (inactive). In [5], the GFP response, % of DMSO was 101% (inactive). The compound further returned a double positive events in [6] of 62.9%. Besides, the vesicle binding response in assay [6] was 200% (inactive). The figures for the inhibition in assay [7], in [10] and in assay [14] were -0.24% (inactive), 5.2% (inactive) and -227% (inactive), respectively. Also, the superoxide response (% of plate) in assay [8] was 101% (inactive). Besides, the aptamer binding inhibition in assay [9] is -1% (inactive). In addition, the response in assay [11] is -4.23% (inactive). The binding (% of control) in [12] is 99.1% (inactive). The efflux inhibition (fraction of control) in [13] was 0.03 (inactive). In [15], the differentiation response was -8.27% (inactive).

Take `CCOC(=O)Nc1ccc2c(c1)N(C(=O)CCN1CCOCC1)c1ccccc1S2`: the percent of DMSO control GFP in [1] is 107% (inactive). Moreover, the results for the GFP response vs DMSO in assay [2] and in assay [4] were 102% (inactive) and 92.3% (inactive), respectively. In addition, in assay [3], the percent response of DMSO control was 109% (inactive). Moreover, in assay [5], the GFP response, % of DMSO was 109% (inactive). Further, the double positive events in assay [6] came to 48.8%. Also, in assay [6], the vesicle binding response is 120% (inactive). For the same compound, the inhibition in assay [7] is -8.64% (inactive); in [10] it was 9.79% (inactive); in assay [14], 8% (inactive). Besides, the superoxide response (% of plate) in assay [8] was 106% (inactive). Moreover, the aptamer binding inhibition in assay [9] is 0% (inactive). Also, in assay [11], the response is -2.72% (inactive). Moreover, in [12], the binding (% of control) is 97.3% (inactive). The efflux inhibition (fraction of control) in [13] was -0.43 (inactive). For the same compound, the differentiation response in [15] is -8.27% (inactive).

Regarding `CC(C)Cc1cc(C(=O)N2CCC(N3CCC(C(=O)N4CCCC4)CC3)CC2)n[nH]1`, the percent of DMSO control GFP in assay [1] was 100% (inactive). The figures for the GFP response vs DMSO in assay [2] and in assay [4] were 89.7% (inactive) and 96.4% (inactive), respectively. Besides, the percent response of DMSO control in [3] is 109% (inactive). The GFP response, % of DMSO in assay [5] is 102% (inactive). The same compound showed a double positive events in [6] of 47.5%. Besides, the vesicle binding response in [6] was 191% (inactive). In addition, the inhibition was -2.11% (inactive) in [7], 3.03% (inactive) in assay [10] and 3% (inactive) in assay [14]. The superoxide response (% of plate) in assay [8] was 102% (inactive). In addition, the aptamer binding inhibition in [9] was -3% (inactive). Moreover, the response in [11] was 1.07% (inactive). The binding (% of control) in assay [12] was 107% (inactive). In addition, the efflux inhibition (fraction of control) in assay [13] was -0.16 (inactive). In addition, in assay [15], the differentiation response is -27.6% (inactive).

For `O=C(O)c1cccnc1`, the percent of DMSO control GFP in assay [1] was 103% (inactive). Moreover, the figures for the GFP response vs DMSO in assay [2] and in assay [4] were 105% (inactive) and 101% (inactive), respectively. In [3], the percent response of DMSO control was 96.9% (inactive). In addition, the GFP response, % of DMSO in [5] is 105% (inactive). The same compound gave a double positive events in assay [6] of 54.3%. Besides, the vesicle binding response in [6] was 137% (inactive). The inhibition in [7] was 13.8% (inactive); in assay [10], -4.36% (inactive); in assay [14] it was 16% (inactive). The superoxide response (% of plate) in assay [8] was 94.8% (inactive). In assay [9], the aptamer binding inhibition is 4% (inactive). For the same compound, the response in [11] was 4.12% (inactive). Also, in assay [12], the binding (% of control) is 101% (inactive). The efflux inhibition (fraction of control) in assay [13] is 0.29 (inactive). Moreover, the differentiation response in assay [15] is 20.8% (inactive).

The record behind these values is PubChem BioAssay.
